Test results from PubChem BioAssay (NCATS).
Records with an inconclusive call do not appear. Entries that show only a call come without a potency. Calls of active or inactive are those of the source. Unless noted, calls follow the shape of the full dose curve.

Assays:
[1] = qHTS profiling of the MIPE4 collection as inhibitors of Plasmodium falciparum (DD2) proliferation (Rep 2) (AID 743346; call rule not given here); details: P. falciparum Dd2 in erythrocytes, SYBR Green DNA, 72 h; at 28.5 µM unless noted
Procedure, shortened: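 Erythrocytes infected with P. falciparum (0.3% parasitemia, 2.5% hematocrit) incubated with compounds 72 h at 37 C, 5% CO2. Lysis with saponin/Triton buffer containing SYBR Green I, overnight at room temperature in the dark; DNA fluorescence (485/535 nm) normalised to 0.29 uM artemisinin and DMSO.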

[2] = qHTS for Inhibitors of the Functional Ribonucleoprotein Complex (vRNP) of Lassa (LASV) Arenavirus: LASV Primary Screen - GLuc reporter signal (AID 1347082; calls by dose curve; tested in HEK293 reporter line; also: nearly all actives have a fitted effect of over 60% in size)
[3] = qHTS for Inhibitors of the Functional Ribonucleoprotein Complex (vRNP) of Lassa (LASV) Arenavirus: Viability assay - alamar blue signal for LASV Primary Screen (AID 1347083; calls by dose curve; tested in HEK293 reporter line; also: nearly all actives have a fitted effect of over 80% in size)
[4] = qHTS for Inhibitors of the Functional Ribonucleoprotein Complex (vRNP) of Lymphocytic Choriomeningitis Arenaviruses (LCMV): Viability assay - alamar blue signal for LCMV Primary Screen (AID 1347085; calls by dose curve; tested in HEK293 reporter line; also: nearly all actives have a fitted effect of over 80% in size)
[5] = molecular target: Nucleoprotein (Lymphocytic choriomeningitis virus (strain Armstrong)) (UniProt P09992); experiment: qHTS for Inhibitors of the Functional Ribonucleoprotein Complex (vRNP) of Lymphocytic Choriomeningitis Arenaviruses (LCMV): LCMV Primary Screen - GLuc reporter signal (AID 1347086); also: nearly all actives have a fitted effect of over 70% in size
[6] = Primary qHTS to identify inhibitors of SARS-CoV-2 cell entry (AID 1645846); details: activity change, negative = inhibition: at 57.1 µM (top of the series) unless noted; also: nearly all actives have a fitted effect of over 45% in size
Procedure, shortened: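 Using luciferase-reporting pseudoviruses carrying Wuhan-Hu-1 spike, the screen tracks entry into stably ACE2-expressing cells over 48 hr. Activity is expressed relative to spike particles versus particles lacking any fusion protein.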

[7] = tested on: CRL-7250; experiment: qHTS assay to identify novel small-molecules to repurpose for Merkel cell carcinoma treatment (AID 1296009; active = well fitted inhibition curve with a large enough effect; also: nearly all actives have a fitted effect of over 60% in size); details: MCC and control cell lines, CellTiter-Glo viability, 72 h; series mostly up to 92 µM
Procedure, shortened: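 qHTS format: cells treated with library compounds in DMSO across 8 (NPC) or 11 (MIPE) concentrations. Readout after 72 hr at 37 degree celsius was CellTiter-Glo luminescence.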

[8] = Cytotoxicity counterscreen for inhibitors of SARS-CoV-2 cell entry (AID 1645845); also: nearly all actives have a fitted effect of over 50% in size
Procedure, shortened: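 Expi293F/hACE2 cells seeded overnight; cpd pin-transferred in DMSO, 1 h preincubation, + media, 48 h 37 C 5% CO2; ATPLite 1step luminescence; normalized to cells and no cells.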

Chain of Nucleoprotein (Lymphocytic choriomeningitis virus (strain Armstrong)) (P09992 whole entry, looked up): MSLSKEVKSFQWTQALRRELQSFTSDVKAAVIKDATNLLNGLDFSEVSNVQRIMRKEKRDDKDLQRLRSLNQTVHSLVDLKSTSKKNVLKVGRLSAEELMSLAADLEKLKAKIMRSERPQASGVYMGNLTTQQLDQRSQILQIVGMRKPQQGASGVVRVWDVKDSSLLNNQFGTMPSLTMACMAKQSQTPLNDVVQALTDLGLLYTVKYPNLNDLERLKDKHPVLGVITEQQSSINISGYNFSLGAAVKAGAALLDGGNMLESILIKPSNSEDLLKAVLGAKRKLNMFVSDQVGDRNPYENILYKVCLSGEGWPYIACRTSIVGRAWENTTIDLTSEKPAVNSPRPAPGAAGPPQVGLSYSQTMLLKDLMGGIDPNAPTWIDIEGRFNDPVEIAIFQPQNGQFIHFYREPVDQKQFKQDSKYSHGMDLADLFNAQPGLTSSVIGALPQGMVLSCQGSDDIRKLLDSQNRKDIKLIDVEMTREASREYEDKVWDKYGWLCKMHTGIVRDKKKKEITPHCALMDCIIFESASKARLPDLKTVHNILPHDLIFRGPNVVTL

SMILES | parasite growth, % of control (lower = inhibition) [1] | Potency [2] | Potency [3] | Potency [4] | Potency [5] | activity change, negative = inhibition [6] | Potency [7] | Potency [8]
OC[C@H]1OC(O)C[C@@H](O)[C@H]1O (stereo not given in full) | 96% | inactive | inactive | inactive | inactive | -3.07% | inactive | 
CNC(=O)c1ccc(-c2cnc3ncc(Cc4ccc5ncccc5c4)n3n2)cc1F |  | inactive | inactive | inactive | inactive |  | inactive | inactive
Cc1cnc(-c2cc(N3CCN(C(=O)CCS(C)(=O)=O)CC3)ncc2Cl)c(C)c1 |  | inactive | inactive | inactive | inactive | -19% | inactive | inactive
